The panel holds about 79,000 compounds, 15% with a hit somewhere; the sample as a whole holds those more often. Active and inactive are the calls of the source. No stated cut-off is given here; in the data, active means growth inhibition above about 70%; inactive means the rest.
Columns and labels:
[1] = NCI Yeast Anticancer Drug Screen. Data for the rad50 strain (AID 155);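 further: 0% = growth of vehicle-only cultures of the same strain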; details: S. cerevisiae rad50 strain growth inhibition; at 50.0 µM; stronger effect = higher value
In short: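 Yeast carrying a defined DNA repair defect were exposed to test compounds, and growth was compared with vehicle-treated controls to give percent inhibition.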

[2] = NCI Yeast Anticancer Drug Screen. Data for the mec2-1 strain (AID 157); details: S. cerevisiae mec2-1 strain, at 50.0 µM, stronger effect = higher value
In short: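 Growth inhibition is read against vehicle-treated controls after compound exposure of the mec2-1 yeast strain, which is defective in DNA damage repair or cell cycle control.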

[3] = NCI Yeast Anticancer Drug Screen. Data for the sgs1 mgt1 strain (AID 161);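 further: 0% = growth of cultures given vehicle only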; details: S. cerevisiae sgs1 mgt1 strain, at 50.0 µM, stronger effect = higher value
In short: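 Compounds are added to genetically altered yeast, and growth is compared with cultures given vehicle alone to give percent inhibition.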

[4] = NCI Yeast Anticancer Drug Screen. Data for the cln2 rad14 strain (AID 165);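 further: 0% = growth equal to vehicle treated cultures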; details: S. cerevisiae cln2 rad14 strain, at 50.0 µM, stronger effect = higher value
In short: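 Growth inhibition, relative to vehicle-treated controls, is the read-out. The test organism is a yeast strain with defined genetic alterations, cln2 rad14.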

[5] = NCI Yeast Anticancer Drug Screen. Data for the bub3 strain (AID 167); details: S. cerevisiae bub3 mutant strain, at 50.0 µM, stronger effect = higher value
In short: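 Compounds were applied to a genetically altered yeast strain carrying a cell-cycle control defect. Growth inhibition was scored against vehicle-treated controls.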

[6] = NCI Yeast Anticancer Drug Screen. Data for the mlh1 rad18 strain (AID 175); details: S. cerevisiae mlh1 rad18 strain growth inhibition; at 50.0 µM; stronger effect = higher value
In short: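 Cells of a genetically altered yeast strain, deficient in DNA damage repair, were treated with compound. Their growth was then compared with that of vehicle-treated cultures to give inhibition.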

Measured: growth inhibition

CCC(C(C)C)C1NC1C(C)C1CCC2C3CC=C4CC(OC(C)=O)CCC4(C)C3CCC12C (stereo unspecified)
active: [1] 95.8% | [2] 99.2% | [3] 99.1% | [4] 98.3% | [5] 98.6% | [6] 98.7%

O=[N+]([O-])c1cc(S(=O)(=O)F)cc(Cl)c1O
inactive: [1] -10.2% | [2] 1.6% | [3] 2.25% | [4] -3.7% | [5] -2.75% | [6] 8.45%

CCCCCCCCCCCCCCCC(=O)OCC(C[As](=O)(O)O)OC(=O)CCCCCCCCCCCCCCC (stereo unspecified)
inactive: [1] 26.1% | [2] 5.9% | [3] -15.1% | [4] 9.5% | [5] -0.15% | [6] 13.5%

Oc1ccc(CC2NCCc3cc(O)c(O)cc32)cc1O (stereo unspecified)
inactive: [1] 17.5% | [2] -4.15% | [3] 26.3% | [4] 24.3% | [5] 26.4% | [6] 23.1%

CC(=O)CC(C)=O.CC(=O)CC(C)=O.[Co]
inactive: [1] -31.9% | [2] -41% | [3] -8% | [4] -133% | [5] -52.3% | [6] 0.7%

NC(=O)Nc1ccc([As]=O)cc1 (stereo unspecified)
inactive: [1] 8% | [2] -5.7% | [3] -1.3% | [4] 11.5% | [5] -15.2% | [6] 2.65%

COc1ccc([N+](=O)[O-])cc1
inactive: [1] 23.6% | [2] -5.8% | [3] 12.6% | [4] 20.9% | [5] 1.1% | [6] -20.9%

CCOC(=O)C(Cc1ccc(N(CCCl)CCCl)cc1)NC(=O)C(NC(C)=O)C(C)C (stereo unspecified)
inactive: [1] 36.9% | [2] 13.3% | [3] 33.2% | [4] 17.4% | [5] 29.7% | [6] 28.4%

COC(=O)C(CCC(=O)O)NC(=O)OCc1ccccc1 (stereo unspecified)
inactive: [1] 40.5% | [2] -1.35% | [3] 17.6% | [4] -7.7% | [5] 4.55% | [6] 19.5%

COC(=O)C1(F)C(=O)NC(=O)NC1O (stereo unspecified)
inactive: [1] -4.6% | [2] -2.75% | [3] 3.5% | [4] 14.7% | [5] 0.85% | [6] 2.25%

O=C(Nc1cc(S(=O)(=O)O)cc2cc(S(=O)(=O)O)c(N=Nc3ccc([As](=O)(O)O)cc3)c(O)c12)c1ccc([N+](=O)[O-])cc1
inactive: [1] 12.7% | [2] 1.7% | [3] -7.45% | [4] -9.1% | [5] -3.4% | [6] 6.55%

CC(=O)OC1OC(CS[As](C)C)C(OC(C)=O)C(OC(C)=O)C1OC(C)=O (stereo unspecified)
inactive: [1] 58.6% | [2] -3.05% | [3] 54.8% | [4] 28.7% | [5] 17.6% | [6] 52.5%

ClCCCN1CCN(c2ccccc2Cl)CC1
inactive: [1] 9.35% | [2] -16.7% | [3] 7.45% | [4] 7.45% | [5] 1.15% | [6] -7.8%

CN(C)C1OCC(C)(C)CO1
inactive: [1] -13.9% | [2] -34.7% | [3] -5.55% | [4] 12.3% | [5] -18% | [6] -7.1%

NC(=Nc1ccccc1)Nc1ccccc1 (tested in a mixture with another compound)
inactive: [1] -1.65% | [2] -12.1% | [3] 1.7% | [4] 13.2% | [5] 6.4% | [6] 6.35%

CCCCCC(C)C1C(=O)NC(=O)NC1=O (stereo unspecified)
inactive: [1] 6.4% | [2] 12.9% | [3] 2.65% | [4] 5.7% | [5] 7.8% | [6] -6%

CCC1(c2ccc(C)cc2)C(=O)NC(=S)NC1=O
inactive: [1] 6.1% | [2] -8.15% | [3] 17.2% | [4] 28.6% | [5] 14% | [6] 11.8%

O=c1[nH]c2ccc([As](O)O)cc2[nH]1
inactive: [1] -14.8% | [2] -14.9% | [3] -4.9% | [4] -17.8% | [5] -8.25% | [6] 0.75%

CC(C)C(C)(O)C#N (stereo unspecified)
inactive: [1] 2.2% | [2] -2.1% | [3] 2.6% | [4] -23.4% | [5] 2.9% | [6] 17.9%

O=C1CN2CCC1CC2
inactive: [1] 10.3% | [2] -47% | [3] -3.25% | [4] 12.6% | [5] -23.2% | [6] 10.8%

COC(=O)CN(C)P(=O)(N1CC1)N1CC1
inactive: [1] 13.4% | [2] 7.15% | [3] -4.1% | [4] -10.2% | [5] -2.8% | [6] -10.1%

COC1C(OC(=O)c2ccc(C)[nH]2)C(O)C(Oc2ccc3c(O)c(NC(=O)c4ccc(O)c(CC=C(C)C)c4)c(=O)oc3c2Cl)OC1(C)C (stereo unspecified)
inactive: [1] 44.2% | [2] 25.9% | [3] 23.8% | [4] 50.6% | [5] 35.9% | [6] 33%

CCOP(=O)(CC(N)=O)OCC
inactive: [1] -4.9% | [2] 9.8% | [3] 3.5% | [4] 0.1% | [5] 13.8% | [6] -11.8%

c1ccc(OP(Oc2ccccc2)(c2ccccc2)(c2ccccc2)c2ccccc2)cc1
inactive: [1] 6.05% | [2] 6.6% | [3] 13.4% | [4] -16.4% | [5] -5.1% | [6] -42.6%

C=C[C](=C)[Pb]([CH2]C)([CH2]C)[CH2]C
inactive: [1] -7.3% | [2] 4.75% | [3] -10.5% | [4] 13.7% | [5] -10.6% | [6] 5.5%

O=P(N1CCCCCC1)(N1CC1)N1CC1
inactive: [1] -2.15% | [2] 11% | [3] -11.4% | [4] 3.95% | [5] -3.25% | [6] 6.35%

O=S1(=O)CC2(N3CCOCC3)C3CCC(C3)C21 (stereo unspecified)
inactive: [1] 24% | [2] 4.6% | [3] 0.6% | [4] -0.4% | [5] 9.15% | [6] 11.6%

CCCCC1(CCO)C(=O)NC(=O)NC1=O
inactive: [1] -12.1% | [2] -2.65% | [3] -5.7% | [4] -19.1% | [5] 28.4% | [6] -20.6%

S=P(NCc1cccc(CNP(=S)(N2CC2)N2CC2)c1)(N1CC1)N1CC1
inactive: [1] 24.4% | [2] -0.2% | [3] 16.2% | [4] 7.8% | [5] -1.6% | [6] 9.4%

CCN(CC)c1cccc(OC(=O)NC)c1
inactive: [1] 0.55% | [2] -0.25% | [3] -4.6% | [4] -15.8% | [5] 3.5% | [6] -10%

CCCCNC(=O)CCl
inactive: [1] 13.4% | [2] 13.7% | [3] 9.15% | [4] -0.4% | [5] 9.3% | [6] 13.8%

Oc1ccccc1C=NCCN=Cc1ccccc1O.[Fe]
inactive: [1] 11.8% | [2] 22.2% | [3] 5.35% | [4] 6.25% | [5] 46% | [6] 13.6%

O=C1Cc2ccccc2C(=O)N1CCN1CCOCC1
inactive: [1] 4.05% | [2] -14.2% | [3] -3.95% | [4] 1.55% | [5] -1.5% | [6] 1.55%

C[n+]1ccccc1-c1ccc[n+](CCCCC[n+]2cccc(-c3cccc[n+]3C)c2)c1
inactive: [1] 4.45% | [2] -8.6% | [3] -5.5% | [4] -22.4% | [5] -1.5% | [6] 8.15%

COc1ccc2c(c1)C1(C)CCN(CCc3ccccc3)C(C2)C1C (stereo unspecified)
inactive: [1] 24.9% | [2] 15.4% | [3] 20.7% | [4] 0.05% | [5] 6.25% | [6] 24.4%

CC(C)CC(C)OC(=O)Cc1ccccc1 (stereo unspecified)
inactive: [1] 39% | [2] 14.5% | [3] 31.1% | [4] -6.9% | [5] 7.8% | [6] 31.2%

Oc1ccccc1/C=N/Sc1ccccc1.Oc1ccccc1/C=N/Sc1ccccc1.[Ni+2]
inactive: [1] 3.2% | [2] -0.85% | [3] 30.6% | [4] -6.6% | [5] 12.7% | [6] 36%

O=C(NCC(O)CO)c1c([N+](=O)[O-])ccc(N(CCCl)CCCl)c1[N+](=O)[O-] (stereo unspecified)
inactive: [1] -11.2% | [2] -9.85% | [3] -0.45% | [4] 1.45% | [5] -19.1% | [6] 21%

Oc1cccc(Cl)c1
inactive: [1] -3.15% | [2] -30.1% | [3] 4.75% | [4] 6.1% | [5] -2.45% | [6] 8.3%

CC(=O)Nc1cc([As]=O)ccc1O (stereo unspecified)
inactive: [1] 29.2% | [2] 25.2% | [3] 31.8% | [4] 10.6% | [5] 50.8% | [6] 32.6%

CCOP(O)(=S)OCC.[Sm]
inactive: [1] 1.65% | [2] -14.6% | [3] -7.65% | [4] -43.1% | [5] -17.9% | [6] -15.8%
